Measured values as given in the supplement of paper PMC4466140.

B1: unnamed (peptide)
chain: EREKALPPIPFTTTL

Molecular target: AgAbp1
Assay: SPOT peptide array binding signal intensity (averaged, normalized) (arbitrary units (background-subtracted, floor 0; scale differs between SH3 domains)); higher = stronger binding of the SH3 domain to the peptide
In short: (§1)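 GST-SH3 fusions from four yeast species, purified on glutathione Sepharose, were incubated at 10 μg/ml overnight at 4°C on membranes of synthetic 15-mer peptides in which cysteines were replaced with serines. Binding signal is the normalized, background-subtracted spot intensity averaged over replicates, in domain-specific arbitrary units.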

Binder	SPOT peptide array binding signal intensity
B1	≤ 0

Molecular target: AgBbc1
Assay: as above
In short: as §1

Binder	SPOT peptide array binding signal intensity
B1	≤ 0

Molecular target: AgBem1-D1
Assay: as above
In short: as §1

Binder	SPOT peptide array binding signal intensity
B1	71

Molecular target: AgBzz1-D1
Assay: as above
In short: as §1

Binder	SPOT peptide array binding signal intensity
B1	13

Molecular target: AgBzz1-D2
Assay: as above
In short: as §1

Binder	SPOT peptide array binding signal intensity
B1	≤ 0

Molecular target: AgCyk3
Assay: as above
In short: as §1

Binder	SPOT peptide array binding signal intensity
B1	2

Molecular target: AgFus1
Assay: as above
In short: as §1

Binder	SPOT peptide array binding signal intensity
B1	5

Molecular target: AgHof1
Assay: as above
In short: as §1

Binder	SPOT peptide array binding signal intensity
B1	132

Molecular target: AgHse1
Assay: as above
In short: as §1

Binder	SPOT peptide array binding signal intensity
B1	0.5

Molecular target: AgLsb1
Assay: as above
In short: as §1

Binder	SPOT peptide array binding signal intensity
B1	18

Molecular target: AgLsb4
Assay: as above
In short: as §1

Binder	SPOT peptide array binding signal intensity
B1	3.5

Molecular target: AgMyo5
Assay: as above
In short: as §1

Binder	SPOT peptide array binding signal intensity
B1	≤ 0

Molecular target: AgNbp2
Assay: as above
In short: as §1

Binder	SPOT peptide array binding signal intensity
B1	≤ 0

Molecular target: AgRvs167
Assay: as above
In short: as §1

Binder	SPOT peptide array binding signal intensity
B1	0.333

Molecular target: AgSho1
Assay: as above
In short: as §1

Binder	SPOT peptide array binding signal intensity
B1	5670

Molecular target: AgSla1-D1-D2
Assay: as above
In short: as §1

Binder	SPOT peptide array binding signal intensity
B1	≤ 0

Molecular target: AgSla1-D3
Assay: as above
In short: as §1

Binder	SPOT peptide array binding signal intensity
B1	≤ 0

Molecular target: CaAbp1-D1
Assay: as above
In short: as §1

Binder	SPOT peptide array binding signal intensity
B1	≤ 0

Molecular target: CaAbp1-D2
Assay: as above
In short: as §1

Binder	SPOT peptide array binding signal intensity
B1	≤ 0

Molecular target: CaBbc1
Assay: as above
In short: as §1

Binder	SPOT peptide array binding signal intensity
B1	≤ 0

Molecular target: CaBem1-D1
Assay: as above
In short: as §1

Binder	SPOT peptide array binding signal intensity
B1	1.5

Molecular target: CaBzz1-D1
Assay: as above
In short: as §1

Binder	SPOT peptide array binding signal intensity
B1	≤ 0

Molecular target: CaBzz1-D2
Assay: as above
In short: as §1

Binder	SPOT peptide array binding signal intensity
B1	1.53e-05

Molecular target: CaCyk3
Assay: as above
In short: as §1

Binder	SPOT peptide array binding signal intensity
B1	≤ 0

Molecular target: CaFus1
Assay: as above
In short: as §1

Binder	SPOT peptide array binding signal intensity
B1	125

Molecular target: CaHof1
Assay: as above
In short: as §1

Binder	SPOT peptide array binding signal intensity
B1	3

Molecular target: CaHse1
Assay: as above
In short: as §1

Binder	SPOT peptide array binding signal intensity
B1	30

Molecular target: CaLsb1
Assay: as above
In short: as §1

Binder	SPOT peptide array binding signal intensity
B1	0.5

Molecular target: CaLsb4
Assay: as above
In short: as §1

Binder	SPOT peptide array binding signal intensity
B1	≤ 0

Molecular target: CaMyo5
Assay: as above
In short: as §1

Binder	SPOT peptide array binding signal intensity
B1	0.5

Molecular target: CaNbp2
Assay: as above
In short: as §1

Binder	SPOT peptide array binding signal intensity
B1	≤ 0

Molecular target: CaRvs167
Assay: as above
In short: as §1

Binder	SPOT peptide array binding signal intensity
B1	2.67

Molecular target: CaRvs167-3
Assay: as above
In short: as §1

Binder	SPOT peptide array binding signal intensity
B1	1

Molecular target: CaSho1
Assay: as above
In short: as §1

Binder	SPOT peptide array binding signal intensity
B1	4810

Molecular target: CaSla1-D1-D2
Assay: as above
In short: as §1

Binder	SPOT peptide array binding signal intensity
B1	≤ 0

Molecular target: CaSla1-D3
Assay: as above
In short: as §1

Binder	SPOT peptide array binding signal intensity
B1	0.5

Molecular target: ScAbp1
Assay: as above
In short: as §1

Binder	SPOT peptide array binding signal intensity
B1	≤ 0

Molecular target: ScBbc1
Assay: as above
In short: as §1

Binder	SPOT peptide array binding signal intensity
B1	1

Molecular target: ScBem1-D1
Assay: as above
In short: as §1

Binder	SPOT peptide array binding signal intensity
B1	≤ 0

Molecular target: ScBzz1-D1
Assay: as above
In short: as §1

Binder	SPOT peptide array binding signal intensity
B1	≤ 0

Molecular target: ScBzz1-D2
Assay: as above
In short: as §1

Binder	SPOT peptide array binding signal intensity
B1	2

Molecular target: ScCyk3
Assay: as above
In short: as §1

Binder	SPOT peptide array binding signal intensity
B1	5

Molecular target: ScFus1
Assay: as above
In short: as §1

Binder	SPOT peptide array binding signal intensity
B1	2

Molecular target: ScHof1
Assay: as above
In short: as §1

Binder	SPOT peptide array binding signal intensity
B1	66

Molecular target: ScHse1
Assay: as above
In short: as §1

Binder	SPOT peptide array binding signal intensity
B1	≤ 0

Molecular target: ScLsb1
Assay: as above
In short: as §1

Binder	SPOT peptide array binding signal intensity
B1	≤ 0

Molecular target: ScLsb2
Assay: as above
In short: as §1

Binder	SPOT peptide array binding signal intensity
B1	≤ 0

Molecular target: ScLsb3
Assay: as above
In short: as §1

Binder	SPOT peptide array binding signal intensity
B1	≤ 0

Molecular target: ScLsb4
Assay: as above
In short: as §1

Binder	SPOT peptide array binding signal intensity
B1	0.5

Molecular target: ScMyo3
Assay: as above
In short: as §1

Binder	SPOT peptide array binding signal intensity
B1	≤ 0

Molecular target: ScMyo5
Assay: as above
In short: as §1

Binder	SPOT peptide array binding signal intensity
B1	≤ 0

Molecular target: ScNbp2
Assay: as above
In short: as §1

Binder	SPOT peptide array binding signal intensity
B1	≤ 0

Molecular target: ScPex13
Assay: as above
In short: as §1

Binder	SPOT peptide array binding signal intensity
B1	86.8

Molecular target: ScRvs167
Assay: as above
In short: as §1

Binder	SPOT peptide array binding signal intensity
B1	3.5

Molecular target: ScSho1
Assay: as above
In short: as §1

Binder	SPOT peptide array binding signal intensity
B1	7050

Molecular target: ScSla1-D1-D2
Assay: as above
In short: as §1

Binder	SPOT peptide array binding signal intensity
B1	≤ 0

Molecular target: ScSla1-D3
Assay: as above
In short: as §1

Binder	SPOT peptide array binding signal intensity
B1	≤ 0

Molecular target: SpAbp1-D1
Assay: as above
In short: as §1

Binder	SPOT peptide array binding signal intensity
B1	≤ 0

Molecular target: SpBbc1
Assay: as above
In short: as §1

Binder	SPOT peptide array binding signal intensity
B1	≤ 0

Molecular target: SpBzz1-D1
Assay: as above
In short: as §1

Binder	SPOT peptide array binding signal intensity
B1	61

Molecular target: SpBzz1-D2
Assay: as above
In short: as §1

Binder	SPOT peptide array binding signal intensity
B1	≤ 0

Molecular target: SpCyk3
Assay: as above
In short: as §1

Binder	SPOT peptide array binding signal intensity
B1	3.5

Molecular target: SpHof1
Assay: as above
In short: as §1

Binder	SPOT peptide array binding signal intensity
B1	1190

Molecular target: SpHof1-2
Assay: as above
In short: as §1

Binder	SPOT peptide array binding signal intensity
B1	1870

Molecular target: SpHof1-3
Assay: as above
In short: as §1

Binder	SPOT peptide array binding signal intensity
B1	3060

Molecular target: SpHse1
Assay: as above
In short: as §1

Binder	SPOT peptide array binding signal intensity
B1	29.2

Molecular target: SpLsb1
Assay: as above
In short: as §1

Binder	SPOT peptide array binding signal intensity
B1	≤ 0

Molecular target: SpLsb4
Assay: as above
In short: as §1

Binder	SPOT peptide array binding signal intensity
B1	7

Molecular target: SpMyo1
Assay: as above
In short: as §1

Binder	SPOT peptide array binding signal intensity
B1	32.5

Molecular target: SpNbp2
Assay: as above
In short: as §1

Binder	SPOT peptide array binding signal intensity
B1	≤ 0

Molecular target: SpPex13
Assay: as above
In short: as §1

Binder	SPOT peptide array binding signal intensity
B1	1

Molecular target: SpRvs167
Assay: as above
In short: as §1

Binder	SPOT peptide array binding signal intensity
B1	38.7

Molecular target: SpSla1-D1-D2
Assay: as above
In short: as §1

Binder	SPOT peptide array binding signal intensity
B1	9

Molecular target: SpSla1-D3
Assay: as above
In short: as §1

Binder	SPOT peptide array binding signal intensity
B1	0.5
